The source of these data is ChEMBL document CHEMBL3988442, “University of Dundee, Small-Polar-MMV Screening Library” (2021).

The target of test [1] is T1, Aspartate--tRNA(Asp/Asn) ligase (Mycobacterium tuberculosis (strain ATCC 25618 / H37Rv)) (UniProt P9WFW3). Also: in the data most compounds retested in dose-response had high values.
T1 sequence (whole entry): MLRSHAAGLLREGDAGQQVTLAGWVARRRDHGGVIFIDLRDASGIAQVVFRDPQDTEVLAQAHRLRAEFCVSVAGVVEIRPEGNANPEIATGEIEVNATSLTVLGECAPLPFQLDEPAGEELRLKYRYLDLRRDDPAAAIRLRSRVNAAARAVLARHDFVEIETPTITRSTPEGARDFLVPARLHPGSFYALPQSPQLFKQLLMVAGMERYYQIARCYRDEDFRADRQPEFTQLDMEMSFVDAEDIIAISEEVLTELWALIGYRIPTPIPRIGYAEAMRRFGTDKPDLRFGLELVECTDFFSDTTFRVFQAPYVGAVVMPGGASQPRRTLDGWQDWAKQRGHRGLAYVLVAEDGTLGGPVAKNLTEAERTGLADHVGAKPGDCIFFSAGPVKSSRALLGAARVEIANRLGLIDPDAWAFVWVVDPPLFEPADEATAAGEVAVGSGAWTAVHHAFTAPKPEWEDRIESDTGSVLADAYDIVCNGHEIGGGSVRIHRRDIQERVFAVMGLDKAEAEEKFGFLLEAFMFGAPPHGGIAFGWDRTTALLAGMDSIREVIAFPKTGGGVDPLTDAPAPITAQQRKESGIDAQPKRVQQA
In words: Assay for Asp RNA synthetase-1 from Mycobacterium tuberculosis. Format: functional. The arrangement: scale not given: direction of the effect not stated beside the values. The conditions noted are these: 30 µM.

Test [2] addresses Shiga toxin 2 (Escherichia coli O157:H7) (UniProt P09385+P09386). In words: E. coli 0.157:H7 Shiga Toxin SOP - stx2 screening assay. The conditions noted are these: 30 µM. Format: functional. Details: scale not given: direction of the effect not stated beside the values.

As to `Cc1nnc(CCNC2CCN(c3ncnc4c(C)csc34)CC2)s1`, the results for the Percent Effect in test [1] and in test [2] were 0.208% and -65.7%, respectively.
Taken in the same sequence, the figures for `Cc1cc(OCC(=O)N2CCCC(c3noc(C)n3)C2)no1` (centres undefined) were -1.75% and -41.1%.
Taken in the same sequence, the figures for `CCn1c(C)cc(C(=O)N2CCCC(c3nc(C)no3)C2)c1C` (centres undefined) were 3.31% and 9.36%.
Taken in the same sequence, the figures for `CCS(=O)(=O)N1CCC(c2nc3ccc(-c4ccccc4)cn3n2)CC1` were 0.251% and -35.2%.
On to `CCC(C)N(C)S(=O)(=O)c1ccc(CCNC(C)=O)s1` (centres undefined), for which the Percent Effect in test [1] was 0.0557%; in test [2], -17%.
In the same order, the values of `N#Cc1cccc(CN2CC[C@@H]3[C@@H]2CC(=O)N3Cc2cccnc2)c1` are 4.04% and -0.447%.
Take `CCCN(CCO)C(=O)C1CCC(=O)N(CCc2ccc(Cl)cc2)C1` (centres undefined): the Percent Effect is -4.04% in test [1] and 18% in test [2].
Taken in the same sequence, the figures for `CCN(CC)Cc1ccc(C(=O)N2CCCCC2Cn2cccn2)o1` (centres undefined) were 3.47% and 1.31%.
In the same order, the values of `CNS(=O)(=O)Cc1ccc(CNC(=O)c2ccc(C)[nH]c2=O)cc1` are -0.577% and -39.3%.
As for `Cc1n[nH]c(=O)c2c(NC(=O)CN3CCC(O)CC3)oc(C)c12`, the Percent Effect in test [1] is 1.28%; in test [2] it was -66.6%.
Taken in the same sequence, the figures for `CC(C)NC(=O)[C@@H]1C[C@H](N)CN1C(=O)c1cc2c([nH]c1=O)CCCC2` were 2.4% and -1.55%.
Taken in the same sequence, the figures for `FC1(F)CCN(Cc2ccccn2)CC12CCN(c1cccnc1)C2` (centres undefined) were 1.08% and -6.96%.
In the same order, the values of `Cc1cc(C)n(CC2CN(Cc3cccc(C(N)=O)c3)CCO2)n1` (centres undefined) are -8.8% and -5.62%.
With `COc1ccc(C(=O)N(C)Cc2nnc3ccccn23)c(OC)c1`, the Percent Effect in test [1] worked out at 0.49%; in test [2], 24.6%.
In the same order, the values of `O=C(CN1CC(n2cccn2)C1)NCCCc1ccccc1` are 0% and -22.1%.
Taken in the same sequence, the figures for `COc1cccc(CNc2nc(O)cc(C3CC(=O)N(C)C3)n2)c1` (centres undefined) were 4.42% and 12.2%.
Taken in the same sequence, the figures for `Cc1csc(Nc2cc(C3CCCCN3C)nc(C)n2)n1` (centres undefined) were -2.66% and -11.8%.
Take `O=C(NCCCN1CCCCC1)c1ccc(-n2ccc3ccccc32)s1`: the Percent Effect in test [1] was 5.58%; in test [2] it was -90%.
Taken in the same sequence, the figures for `O=C(CN1CCC(c2cccc(F)c2)C1)NCc1ccco1` (centres undefined) were -0.144% and -21.6%.
Taken in the same sequence, the figures for `CCNC(=O)N1CCCCC1CCO` (centres undefined) were -3.54% and -15.4%.
Turning to `c1ccc(N2CCOC3(CCCN(c4nncs4)C3)C2)nc1` (centres undefined), the Percent Effect worked out at 6.43% in test [1] and 1.67% in test [2].
On to `COCCN(Cc1ccc(F)cc1Cl)C(=O)c1ccc(=O)[nH]n1`, for which the Percent Effect in test [1] was -1.92%; in test [2], 2.84%.
As for `CCCNC(=O)CNc1cc(C#N)ccc1OCC`, the Percent Effect was -8.31% in test [1] and -4.19% in test [2].
In the same order, the values of `COc1cccc(COCC(=O)N2CCC(CC(N)=O)CC2)c1` are -3.72% and 32.3%.
Take `CC(C)CN1CCC2(CCN(Cc3ccoc3)CC2)C1=O`: the Percent Effect was 6.3% in test [1] and -11.6% in test [2].
As for `CCN(CC)C(=O)C(c1ccccc1)N1CCn2c(C)nnc2C1` (centres undefined), the Percent Effect in test [1] was -4.06%; in test [2], 4.2%.
As to `OC(COCc1ccc(Cl)cc1)CN1CCC(c2ccn[nH]2)CC1` (centres undefined), the Percent Effect was -1.57% in test [1] and -33% in test [2].
Taken in the same sequence, the figures for `Cc1nc(-c2ccc(Cl)s2)sc1C(=O)NCCS(N)(=O)=O` were -0.408% and -17.2%.
In the same order, the values of `COc1c(C2CCCN2Cc2cc(C)no2)c(C)nn1C` (centres undefined) are 3.61% and 18.1%.
For `O=C(NCCn1nc2ccccn2c1=O)c1cccc2[nH]ncc12`, the Percent Effect is -0.633% in test [1] and -25.7% in test [2].
In the same order, the values of `Cc1noc(Cl)c1CCC(=O)N1CCc2sccc2C1` are -1.63% and 18.9%.
For the molecule `Cc1noc(CCCC(=O)NC(C)c2cccnc2)n1` (centres undefined), the Percent Effect in test [1] is -0.922%; in test [2] it was 31.2%.
Taken in the same sequence, the figures for `CN(CCCc1cnn(C)c1)C(=O)C1COc2ccccc2C1` (centres undefined) were 11.4% and -16.4%.
In the same order, the values of `O=C(NCCCN1CCCC1=O)Nc1ccc(Br)cc1Cl` are -2.15% and -11%.
With `CS(=O)(=O)CCC(=O)N1CCC2(CCCN(C3CCOCC3)C2=O)C1` (centres undefined), the Percent Effect is 3.37% in test [1] and -8.62% in test [2].
For `Cn1cccc1C(=O)N1CCc2ncnc(C3CC3)c2CC1`, the Percent Effect is 0.574% in test [1] and -1.81% in test [2].
Turning to `O=S(=O)(CCNCc1ccc2c(c1)CCO2)N1CCOCC1`, the Percent Effect in test [1] is 0.97%; in test [2], -25.2%.
Taken in the same sequence, the figures for `CCc1nc(CC(=O)N2CCn3c(nnc3C(C)C)C2)cs1` were -0.367% and -14.7%.
Taken in the same sequence, the figures for `CC(C)=CCN1CCC(c2nccn2Cc2cscn2)CC1` were -3.28% and 22.8%.
Regarding `COc1ccc(OCc2cc(C(=O)N3CCN[C@H](C)C3)n[nH]2)c(Cl)c1`, the Percent Effect is -1.22% in test [1] and -61% in test [2].
In the same order, the values of `Cc1nc(CN(Cc2cccs2)C2CCS(=O)(=O)C2)oc1C` (centres undefined) are -1.77% and 34.6%.
Turning to `CCc1nc(CN2CCN(c3ncnc4cc(F)ccc34)CC2)no1`, the values for the Percent Effect in test [1] and in test [2] were -1.46% and -69.6%, respectively.
Consider `O=C(NCCCn1cncn1)NCC(c1ccco1)N1CCCCC1` (centres undefined), for which the Percent Effect in test [1] turned out to be 7.12%; in test [2], 18.2%.
Consider `COc1ccc(CN2CCC(O)CC2)c(OC)c1`, for which the Percent Effect in test [1] is -2.06%; in test [2], 7.95%.
In the same order, the values of `CCCn1nc2c(cc1=O)CN(CCCN1CCCC1=O)CC2` are 10.1% and 12.4%.
Turning to `Cn1cccc1C(=O)N1CCn2cc(CNC(=O)CC3CC3)nc2C1`, the Percent Effect was -0.0735% in test [1] and -50.9% in test [2].
On to `CCCNC(=O)c1ccc2c(c1)C(=O)N(CC(C)C)C2=O`, for which the Percent Effect in test [1] came out at 1.59%; in test [2] it was 3.24%.
On to `COc1ccc(NC(C)C(=O)N2CCN(c3ncccn3)CC2)cn1` (centres undefined), for which the Percent Effect in test [1] was -4.63%; in test [2], 5.46%.
In the same order, the values of `O=C(CCc1ccsc1)NCC1CCN(c2ccccc2)C1` (centres undefined) are 0.529% and -12.3%.
As to `CCCn1nc2c(cc1=O)CN(CCS(C)(=O)=O)CC2`, the values for the Percent Effect in test [1] and in test [2] were 5.96% and 0.931%, respectively.
As for `COc1ccc(C2C3=C(COC3=O)Nc3[nH]nc(C)c32)cc1OC` (centres undefined), the Percent Effect was -2.61% in test [1] and -21.4% in test [2].
Taken in the same sequence, the figures for `CCCN1CCC(NC(=O)c2ccc(F)cc2I)CC1` were -6.77% and 2.29%.
